From PubChem BioAssay (Tox21)
Results filed as inconclusive are left out. Activity calls are given as the source filed them. Unless noted, the call rests on the fitted dose curve; in most records, active means well fitted curve in the direction sought with a large enough effect in the repeat runs; inconclusive means weak or mixed curves; inactive means no such curve, though single readings can be large; an effect the other way counts as inactive or inconclusive.

Legend:
[1] = molecular target: Thyrotropin-releasing hormone receptor (Homo sapiens) (UniProt P34981); assay: qHTS assay to identify small molecule agonists of the thyrotropin-releasing hormone receptor (TRHR) signaling pathway (AID 1346891; calls by dose curve; further: series mostly up to about 58 µM)
Sequence of Thyrotropin-releasing hormone receptor (Homo sapiens) (P34981 whole entry, looked up): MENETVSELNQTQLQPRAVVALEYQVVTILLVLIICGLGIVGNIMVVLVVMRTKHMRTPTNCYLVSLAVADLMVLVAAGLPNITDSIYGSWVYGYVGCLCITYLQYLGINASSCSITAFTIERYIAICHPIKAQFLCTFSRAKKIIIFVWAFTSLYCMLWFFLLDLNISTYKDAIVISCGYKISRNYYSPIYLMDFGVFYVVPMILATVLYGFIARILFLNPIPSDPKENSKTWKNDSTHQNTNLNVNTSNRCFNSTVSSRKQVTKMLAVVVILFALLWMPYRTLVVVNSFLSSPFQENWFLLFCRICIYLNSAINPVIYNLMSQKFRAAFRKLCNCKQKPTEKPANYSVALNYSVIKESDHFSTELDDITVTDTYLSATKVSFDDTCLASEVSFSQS
How it was run: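 Intracellular calcium rise, read as fluorescence every second for 3 min, served as the agonist signal in dye-loaded HEK293 cells expressing TRHR; each compound ran at 15 concentrations in triplicate.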

[2] = Human pregnane X receptor (PXR) small molecule agonists, qHTS cell viability counter screen (AID 1346977); further: nearly all actives have a fitted effect of over 50% in size
How it was run: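 PXR-Luc HepG2, 2,000 cells/well, 5% charcoal-stripped FBS; 5hr settle; cpd 24hr, 37C/5% CO2; CellTiter-Fluor at 23hr, read 1hr later (fluorescence).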

[3] = Caspase-3/7 induction in CHO-K1 cells by small molecules, qHTS cell viability counter screen (AID 1346979); further: nearly all actives have a fitted effect of over 35% in size
How it was run: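 Cells (CHO-K1, wild type) are plated at 1,500 per well and incubated 5hr. Test compounds in DMSO are then pinned in, followed by 16hr at 37C and 5% CO2. Viability is read by CellTiter-Fluor fluorescence after 1hr.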

[4] = Caspase-3/7 induction in CHO-K1 cells by small molecules, qHTS assay (AID 1346980); further: nearly all actives have a fitted effect of over 15% in size
How it was run: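 Wild-type cells were seeded at 1,500 per well and settled 5 hr at 37 C, 5% CO2, then exposed to DMSO-dissolved compounds for 17 hr. Caspase-Glo 3/7 reagent was added, and luminescence was read after 30min at room temperature.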

[5] = Caspase-3/7 induction in HepG2 cells by small molecules, qHTS cell viability counter screen (AID 1346981); further: series mostly up to about 92 µM; nearly all actives have a fitted effect of over 30% in size
How it was run: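 In this quantitative HTS counter screen, compounds delivered in DMSO were left on unmodified HepG2 cells for 16 hr at 37 C. Viability was then determined fluorometrically with CellTiter-Fluor, in parallel with caspase-3/7 induction in the same wells.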

[6] = molecular target: Nuclear receptor subfamily 1 group I member 2 (Homo sapiens) (UniProt O75469); assay: Human pregnane X receptor (PXR) small molecule agonists, qHTS assay (AID 1346982); further: nearly all actives have a fitted effect of over 35% in size; further: potency means the concentration at half of the fitted maximal effect
Sequence of Nuclear receptor subfamily 1 group I member 2 (Homo sapiens) (O75469 whole entry, looked up): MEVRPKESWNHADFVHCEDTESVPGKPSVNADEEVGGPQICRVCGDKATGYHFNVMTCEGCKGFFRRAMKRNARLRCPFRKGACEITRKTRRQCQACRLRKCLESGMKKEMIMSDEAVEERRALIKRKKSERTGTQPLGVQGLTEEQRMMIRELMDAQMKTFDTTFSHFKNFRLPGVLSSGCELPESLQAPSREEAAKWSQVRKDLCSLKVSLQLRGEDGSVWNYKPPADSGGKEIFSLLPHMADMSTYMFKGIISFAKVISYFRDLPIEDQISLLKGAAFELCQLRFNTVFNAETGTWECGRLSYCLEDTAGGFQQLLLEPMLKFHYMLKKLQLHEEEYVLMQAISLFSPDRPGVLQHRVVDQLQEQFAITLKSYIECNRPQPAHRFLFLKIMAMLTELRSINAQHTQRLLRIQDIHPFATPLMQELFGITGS
How it was run: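 Reporter HepG2 cells expressing PXR-Luc are cultured in charcoal-stripped FBS (5%), treated with compounds for 24 hr at 37 C, and assayed by ONE-Glo luminescence after 30 min at room temperature.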

[7] = molecular target: Cytochrome P450 2D6 (Homo sapiens) (UniProt P10635); assay: Cytochrome P450 Family 2 Subfamily D Member 6 (CYP2D6) small molecule antagonists: luciferase reporter qHTS assay (AID 1671196); further: nearly all actives have a fitted effect of over 50% in size; further: potency means the concentration at half of the fitted maximal effect; on activity change, negative = inhibition: series mostly up to about 120 µM
Sequence of Cytochrome P450 2D6 (Homo sapiens) (P10635 whole entry, looked up): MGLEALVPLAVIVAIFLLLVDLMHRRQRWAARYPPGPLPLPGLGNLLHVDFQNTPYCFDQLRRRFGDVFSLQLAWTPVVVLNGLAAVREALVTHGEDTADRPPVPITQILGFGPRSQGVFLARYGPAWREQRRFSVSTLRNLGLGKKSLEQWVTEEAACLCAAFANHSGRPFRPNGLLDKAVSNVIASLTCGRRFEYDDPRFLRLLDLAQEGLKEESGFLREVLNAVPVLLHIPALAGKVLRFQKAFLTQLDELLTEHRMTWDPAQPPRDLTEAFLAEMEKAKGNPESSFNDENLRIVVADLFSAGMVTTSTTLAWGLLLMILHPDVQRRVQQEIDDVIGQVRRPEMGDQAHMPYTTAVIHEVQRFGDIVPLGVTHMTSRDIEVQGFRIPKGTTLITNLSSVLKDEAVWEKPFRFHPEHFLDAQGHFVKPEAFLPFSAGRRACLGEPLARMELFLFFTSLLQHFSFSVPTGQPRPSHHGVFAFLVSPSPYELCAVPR
How it was run: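 Test chemicals meet CYP2D6 plus proluciferin substrate (10 min, RT); NADPH regenerating solution then drives turnover for 1 h. Detection reagent halts the reaction; luminescence measured after 20 min.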

[8] = molecular target: Cytochrome P450 2C9 (Homo sapiens) (UniProt P11712); assay: Cytochrome P450 Family 2 Subfamily C Member 9 (CYP2C9) small molecule antagonists: luciferase reporter qHTS assay (AID 1671198); further: nearly all actives have a fitted effect of over 50% in size; further: potency means the concentration at half of the fitted maximal effect; on activity change, negative = inhibition: series mostly up to about 120 µM
Sequence of Cytochrome P450 2C9 (Homo sapiens) (P11712 whole entry, looked up): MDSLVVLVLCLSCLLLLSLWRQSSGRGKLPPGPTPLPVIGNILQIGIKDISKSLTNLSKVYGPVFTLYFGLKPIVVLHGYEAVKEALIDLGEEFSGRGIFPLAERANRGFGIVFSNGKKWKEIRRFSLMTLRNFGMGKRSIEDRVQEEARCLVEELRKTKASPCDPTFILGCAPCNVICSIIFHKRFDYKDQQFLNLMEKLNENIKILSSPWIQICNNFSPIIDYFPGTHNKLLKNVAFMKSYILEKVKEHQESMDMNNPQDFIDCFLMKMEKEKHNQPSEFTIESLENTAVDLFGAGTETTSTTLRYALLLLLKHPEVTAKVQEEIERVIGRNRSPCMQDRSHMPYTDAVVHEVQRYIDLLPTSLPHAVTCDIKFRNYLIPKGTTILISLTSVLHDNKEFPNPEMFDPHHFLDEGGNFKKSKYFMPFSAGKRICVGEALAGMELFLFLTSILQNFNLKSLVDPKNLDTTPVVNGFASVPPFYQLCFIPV
How it was run: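 CYP2C9 activity was measured with a P450-Glo proluciferin substrate. Enzyme–substrate mix was held with compound for 10 min at room temperature, then NADPH regeneration solution was added for 1 h at 37C. Luciferin product was read as luminescence.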

[9] = molecular target: Cytochrome P450 1A2 (Homo sapiens) (UniProt P05177); assay: Cytochrome P450 Family 1 Subfamily A Member 2 (CYP1A2) small molecule antagonists: luciferase reporter qHTS assay (AID 1671199); further: nearly all actives have a fitted effect of over 50% in size; further: potency means the concentration at half of the fitted maximal effect; on activity change, negative = inhibition: series mostly up to about 120 µM
Sequence of Cytochrome P450 1A2 (Homo sapiens) (P05177 whole entry, looked up): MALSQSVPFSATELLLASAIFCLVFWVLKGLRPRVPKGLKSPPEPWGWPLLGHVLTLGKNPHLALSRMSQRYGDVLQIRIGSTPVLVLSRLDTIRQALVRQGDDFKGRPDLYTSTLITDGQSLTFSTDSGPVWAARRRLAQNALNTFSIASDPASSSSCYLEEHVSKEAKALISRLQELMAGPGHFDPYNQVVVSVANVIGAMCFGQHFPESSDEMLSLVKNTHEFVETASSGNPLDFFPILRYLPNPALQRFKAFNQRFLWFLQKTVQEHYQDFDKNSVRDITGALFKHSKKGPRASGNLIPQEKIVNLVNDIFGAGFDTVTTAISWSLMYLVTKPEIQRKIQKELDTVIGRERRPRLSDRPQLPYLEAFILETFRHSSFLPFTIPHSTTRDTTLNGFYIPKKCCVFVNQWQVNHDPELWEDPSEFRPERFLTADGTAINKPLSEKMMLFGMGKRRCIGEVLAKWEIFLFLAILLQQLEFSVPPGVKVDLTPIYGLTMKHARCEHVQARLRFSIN
How it was run: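 Steps: enzyme-substrate mix dispensed; test compounds and furafylline control pinned in; 10 min room temperature; NADPH regeneration solution added, 1 h; reaction stopped with luciferin detection reagent; luminescence read after 20 min.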

[10] = molecular target: Voltage-gated inwardly rectifying potassium channel KCNH2 (Homo sapiens) (UniProt Q12809); assay: Human Ether-a-go-go-Related Gene (hERG) channel small molecule antagonists: fluorescence cell-based qHTS assay (AID 1671200)
Sequence of Voltage-gated inwardly rectifying potassium channel KCNH2 (Homo sapiens) (Q12809 whole entry, looked up): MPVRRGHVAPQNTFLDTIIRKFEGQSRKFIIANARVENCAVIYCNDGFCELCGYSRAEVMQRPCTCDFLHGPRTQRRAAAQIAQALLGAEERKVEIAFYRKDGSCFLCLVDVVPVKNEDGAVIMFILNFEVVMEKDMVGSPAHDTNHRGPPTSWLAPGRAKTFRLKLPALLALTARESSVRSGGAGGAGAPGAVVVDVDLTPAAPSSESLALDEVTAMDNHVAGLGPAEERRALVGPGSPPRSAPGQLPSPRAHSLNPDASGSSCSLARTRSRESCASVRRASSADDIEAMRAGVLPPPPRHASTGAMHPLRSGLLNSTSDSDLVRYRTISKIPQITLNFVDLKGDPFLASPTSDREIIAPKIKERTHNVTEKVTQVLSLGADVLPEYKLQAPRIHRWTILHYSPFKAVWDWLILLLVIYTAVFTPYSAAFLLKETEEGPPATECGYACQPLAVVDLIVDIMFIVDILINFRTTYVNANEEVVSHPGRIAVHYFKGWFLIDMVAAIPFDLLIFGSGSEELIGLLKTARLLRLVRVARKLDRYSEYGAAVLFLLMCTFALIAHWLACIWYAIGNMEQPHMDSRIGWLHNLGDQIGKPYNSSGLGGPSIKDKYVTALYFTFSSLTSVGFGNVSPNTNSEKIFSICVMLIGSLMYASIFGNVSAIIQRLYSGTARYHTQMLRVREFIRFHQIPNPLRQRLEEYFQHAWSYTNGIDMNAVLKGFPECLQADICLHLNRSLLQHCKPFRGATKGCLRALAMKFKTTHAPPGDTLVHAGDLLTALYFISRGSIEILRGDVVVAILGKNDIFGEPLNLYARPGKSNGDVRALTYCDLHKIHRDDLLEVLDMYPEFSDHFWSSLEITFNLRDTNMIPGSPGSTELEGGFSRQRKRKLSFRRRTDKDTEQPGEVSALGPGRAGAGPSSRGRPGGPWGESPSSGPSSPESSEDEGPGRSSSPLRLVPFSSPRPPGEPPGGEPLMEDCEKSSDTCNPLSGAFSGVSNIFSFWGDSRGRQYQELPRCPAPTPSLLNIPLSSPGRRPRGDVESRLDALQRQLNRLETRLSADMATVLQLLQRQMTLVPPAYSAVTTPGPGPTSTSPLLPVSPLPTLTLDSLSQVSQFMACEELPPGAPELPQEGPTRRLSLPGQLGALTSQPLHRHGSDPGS
How it was run: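 Channel function was assessed by thallium flux. Cells seeded the previous day and kept at 37 C took up FluxOR II dye over 1 h in the dark at room temperature, then sat another 10 min before stimulation.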

[11] = molecular target: Cytochrome P450 3A4 (Homo sapiens) (UniProt P08684); assay: Cytochrome P450 Family 3 Subfamily A Member 4 (CYP3A4) small molecule antagonists: luciferase reporter qHTS assay (AID 1671201); further: nearly all actives have a fitted effect of over 50% in size; further: potency means the concentration at half of the fitted maximal effect; on activity change, negative = inhibition: series mostly up to about 120 µM
Sequence of Cytochrome P450 3A4 (Homo sapiens) (P08684 whole entry, looked up): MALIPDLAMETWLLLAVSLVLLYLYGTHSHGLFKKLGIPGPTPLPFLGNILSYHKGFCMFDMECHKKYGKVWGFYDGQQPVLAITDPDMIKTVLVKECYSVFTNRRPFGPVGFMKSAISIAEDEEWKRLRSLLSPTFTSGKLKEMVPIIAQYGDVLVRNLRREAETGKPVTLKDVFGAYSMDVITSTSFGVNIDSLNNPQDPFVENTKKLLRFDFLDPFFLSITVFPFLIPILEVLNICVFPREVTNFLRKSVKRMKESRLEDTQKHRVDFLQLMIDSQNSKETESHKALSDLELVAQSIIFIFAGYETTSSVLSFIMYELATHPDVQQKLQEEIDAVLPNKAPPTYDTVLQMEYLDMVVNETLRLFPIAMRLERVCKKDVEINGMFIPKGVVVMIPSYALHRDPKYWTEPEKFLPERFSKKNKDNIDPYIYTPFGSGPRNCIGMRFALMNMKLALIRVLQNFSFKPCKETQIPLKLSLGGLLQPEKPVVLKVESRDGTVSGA
How it was run: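 Compounds in DMSO were pin-transferred onto CYP3A4 enzyme-substrate mix and held 10 min at room temperature. NADPH regenerating solution started the reaction for 1 h; luciferin detection reagent stopped it, and luminescence was read after 20 min.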

[12] = Caspase-3/7 induction in HepG2 cells by small molecules, qHTS assay (AID 1346978); further: nearly all actives have a fitted effect of over 15% in size
How it was run: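 Wild-type HepG2 cells (2,000/well) were settled 5 h at 37 C, 5% CO2, then exposed to compounds in DMSO for 17 h. Caspase-3/7 activity was read by luminescence 30 min after adding Caspase-Glo 3/7 reagent at room temperature.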

[13] = molecular target: Nuclear receptor subfamily 1 group I member 2 (Rattus norvegicus) (UniProt Q9R1A7); assay: Rat pregnane X receptor (rPXR) activation by small molecules, qHTS assay (AID 1346983); details: rPXR luciferase reporter cells, One-Glo luminescence, 24 h; max activation: stronger effect = higher value; further: nearly all actives have a fitted effect of over 20% in size
Sequence of Nuclear receptor subfamily 1 group I member 2 (Rattus norvegicus) (Q9R1A7 whole entry, looked up): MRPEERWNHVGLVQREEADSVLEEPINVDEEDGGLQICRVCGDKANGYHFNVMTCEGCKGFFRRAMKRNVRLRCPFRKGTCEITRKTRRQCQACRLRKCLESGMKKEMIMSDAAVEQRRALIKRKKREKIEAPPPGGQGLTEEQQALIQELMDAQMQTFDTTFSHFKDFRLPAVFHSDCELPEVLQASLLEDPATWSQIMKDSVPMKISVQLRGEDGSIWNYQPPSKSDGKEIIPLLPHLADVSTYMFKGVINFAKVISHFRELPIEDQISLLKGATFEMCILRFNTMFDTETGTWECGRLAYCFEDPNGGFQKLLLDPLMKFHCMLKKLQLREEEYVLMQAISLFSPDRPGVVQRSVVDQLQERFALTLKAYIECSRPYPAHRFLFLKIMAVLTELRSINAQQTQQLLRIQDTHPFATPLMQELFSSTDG
How it was run: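 Cell-based rPXR luciferase reporter assay, 2,000 cells per well, rested 5hr at 37 C before compound addition in DMSO, then 24 hr at 37 C. One-Glo reagent was added and luminescence read after 30 min at room temperature.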

[14] = molecular target: Nuclear receptor subfamily 1 group I member 2 (Homo sapiens) (UniProt O75469); assay: CYP3A4 induction through human pregnane X receptor (PXR) by small molecules, qHTS assay (AID 1346984); further: nearly all actives have a fitted effect of over 40% in size
How it was run: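 Induction measured in HepG2-based DPX-2 cells co-expressing human PXR and a CYP3A4 promoter-driven luciferase. After a 24-hour compound exposure, cells received CYP3A4 luciferin substrate at 3uM final for 3 hours, and light output was then recorded.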

[15] = molecular target: Nuclear receptor subfamily 1 group I member 2 (Homo sapiens) (UniProt O75469); assay: Human pregnane X receptor (PXR) activation by small molecules, qHTS assay (AID 1346985); further: nearly all actives have a fitted effect of over 40% in size
How it was run: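 DPX-2 cells (HepG2 co-transfected with a PXR response element and a CYP3A4-promoter luciferase construct) were seeded at 2,000 per well, rested 5 hr at 37C, then exposed to DMSO-dissolved compounds for 24 hr. Activation was read as luciferase luminescence.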

[16] = molecular target: Cytochrome P450 2C19 (Homo sapiens) (UniProt P33261); assay: Cytochrome P450 Family 2 Subfamily C Member 19 (CYP2C19) small molecule antagonists: luciferase reporter qHTS assay (AID 1671197); further: nearly all actives have a fitted effect of over 65% in size; further: potency means the concentration at half of the fitted maximal effect; on activity change, negative = inhibition: series mostly up to about 120 µM
Sequence of Cytochrome P450 2C19 (Homo sapiens) (P33261 whole entry, looked up): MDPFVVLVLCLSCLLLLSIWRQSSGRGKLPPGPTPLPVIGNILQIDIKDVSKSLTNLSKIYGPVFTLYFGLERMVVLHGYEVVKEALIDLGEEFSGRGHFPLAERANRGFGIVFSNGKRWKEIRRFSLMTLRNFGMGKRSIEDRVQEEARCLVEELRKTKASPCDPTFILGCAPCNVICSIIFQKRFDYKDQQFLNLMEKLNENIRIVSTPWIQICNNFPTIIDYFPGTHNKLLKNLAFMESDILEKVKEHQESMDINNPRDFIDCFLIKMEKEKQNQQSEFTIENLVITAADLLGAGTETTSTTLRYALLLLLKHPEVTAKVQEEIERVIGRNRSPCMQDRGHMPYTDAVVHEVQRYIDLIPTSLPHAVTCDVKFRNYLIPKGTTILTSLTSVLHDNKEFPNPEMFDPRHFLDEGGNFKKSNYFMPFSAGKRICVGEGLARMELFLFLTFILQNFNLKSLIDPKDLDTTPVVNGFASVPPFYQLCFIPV
How it was run: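 Light output is proportional to CYP2C19 activity: proluciferin substrate is converted to luciferin, then detected by a luciferin detection reagent that also stops the 1 h, 37C NADPH-driven reaction. Ketoconazole serves as positive control.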
On the % scale 0 is the no-effect control and ±100 the full control effect.

Cc1c(-c2cccnc2)c2ccccc2n1CCCCC(=O)O
active: Potency [8] 31.7 µM | Potency [9] 31.7 µM | Potency [11] 5.03 µM
inactive: outcome [1] | Potency [2] | Potency [3] | Potency [4] | Potency [5] | Potency [6] | Potency [7] | Potency [10]

COc1ccc(CN(CCN(C)C)c2ncccn2)cc1
active: Potency [7] 0.692 µM | Potency [16] 21.9 µM
inactive: outcome [1] | Potency [12] | Potency [3] | Potency [4] | Potency [5] | Potency [6] | max activation [13] -0.0529% | Potency [14] | Potency [15] | Potency [8] | Potency [10] | Potency [11]

C/C(=C(\CCO)SS/C(CCO)=C(\C)N(C=O)Cc1cnc(C)nc1N)N(C=O)Cc1cnc(C)nc1N
inactive: outcome [1] | Potency [2] | Potency [3] | Potency [4] | Potency [5] | Potency [6] | max activation [13] -1.12% | Potency [14] | Potency [15] | Potency [7] | Potency [16] | Potency [8] | Potency [9] | Potency [10]

COC=O
inactive: activation [1] -1.05% [at 5.23 µM] | activity change, negative = cytotoxicity [2] 3.92% [at 8.39 µM] | activity change, negative = cytotoxicity [3] 2.52% [at 8.39 µM] | caspase-3/7 activation [4] -0.739% [at 8.39 µM] | activity change, negative = cytotoxicity [5] 7.73% [at 8.39 µM] | activation [6] -0.203% [at 8.39 µM] | activity change, negative = inhibition [16] 14.6% [at 10.5 µM] | activity change, negative = inhibition [8] -23.5% [at 10.5 µM] | activity change, negative = inhibition [9] -7.2% [at 10.5 µM] | activity change, negative = inhibition [10] -1.77% [at 6.97 µM] | activity change, negative = inhibition [11] 11.4% [at 10.5 µM]

CC1(C)CC(=O)CC(C)(C)N1
inactive: outcome [1] | Potency [2] | Potency [3] | Potency [4] | Potency [5] | Potency [6] | Potency [7] | Potency [16] | Potency [8] | Potency [9] | Potency [10] | Potency [11]

COC(=O)C(C)(C)C
active: Potency [16] 32.2 µM | Potency [9] 40.5 µM
inactive: outcome [1] | Potency [2] | Potency [3] | Potency [4] | Potency [5] | Potency [6] | Potency [7] | Potency [10] | Potency [11]

SCCOCCOCCS
inactive: outcome [1] | Potency [2] | Potency [3] | Potency [4] | Potency [5] | Potency [7] | Potency [10]
active: Potency [6] 4.86 µM | Potency [16] 10 µM | Potency [8] 35.6 µM | Potency [9] 22.4 µM | Potency [11] 17.8 µM

CCCCCCCCCCCCN1CCOCC1
inactive: outcome [1] | Potency [2] | Potency [3] | Potency [4] | Potency [5] | Potency [6] | Potency [7] | Potency [16] | Potency [8] | Potency [9] | Potency [11]

CC[C@H](NC(C)C)[C@H](O)c1ccc(O)c2[nH]c(=O)ccc12
inactive: outcome [1] | Potency [2] | Potency [4] | Potency [5] | Potency [6] | max activation [13] -3.27% | Potency [14] | Potency [15] | Potency [16] | Potency [8] | Potency [9] | Potency [10] | Potency [11]
